Only some compounds are listed: those with a hit (about 5% of all), similar ones and a draw of the others.
PREPL inh: inhibits the human prolyl oligopeptidase-like enzyme. hit rate 0.68% among 320,000. inhibition, % at 5.96 µM. recombinant PREPL, fluorescence polarization activity-based probe; in the data active means inhibition above about 43%;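 further: 0% = enzyme with DMSO and 100% = wells lacking enzyme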
ALR H2O2 inh: human ALR oxidase inhibition via reduced H2O2. purified ALR, DTT oxidation, H2O2 HRP-luminol luminescence. inhibition, % (no concentration beside the values). hit rate 3.8% among 290,000. AID 485317;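 active means mean replicate inhibition above about 79%, with every replicate also reaching it, limit read from the data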
CHT inh: human CHT choline transport inhibition. CHT-expressing cells, membrane potential dye, choline response; active compounds read low. B-score at 10 µM. Q9GZV3. hit rate 0.86% among 310,000;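 active means B-score over 3 SD under the library average, and starting fluorescence ratio not unusually high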;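 further: choline stimulus applied at its EC90 after an EC20 pre-addition; B-score computed on integrated fluorescence ratio after choline addition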
CHT PAM: allosteric activators of human choline transporter CHT. B-score at 10 µM. Q9GZV3. AID 488977. CHT-expressing cells, membrane potential dye, choline EC20; active compounds read high; LV-AA mutant CHT in HEK293 cells. hit rate 0.49% among 310,000;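 active means initial fluorescence not abnormally high and integrated response B-score, plate-corrected, over 3 SD above library mean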
AI-2 QS mod: modulates the Vibrio harveyi AI-2 quorum sensing system; Vibrio harveyi JMH597 AI-2 luminescence/OD600 ratio, 9 h; active compounds read low; strain lacks LuxN and CqsS sensors; 0 = neutral-control median; activity change, % at 7.5 µM; hit rate 0.4% among 300,000; in the data active means activity change below about -75%, passing the limit was not always enough;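 further: luminescence divided by OD600 gain over 9 h not by final OD600 alone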
An asterisk follows results filed as active.

For O=C1CSCN1c1ccc(Cl)c(Cl)c1 the results were PREPL inh 6, ALR H2O2 inh 98*, CHT inh inactive, CHT PAM inactive and AI-2 QS mod 10.
S=c1[nH]nc(Cc2cccc3ccccc23)n1-c1ccccc1 was read as PREPL inh -15, ALR H2O2 inh 90*, CHT inh inactive, CHT PAM inactive and AI-2 QS mod 12.
Cc1csc(NC(=O)C2C3C=CC(O3)C2C(=O)O)n1 (stereo not given) was read as PREPL inh 6, ALR H2O2 inh 98*, CHT inh inactive, CHT PAM inactive and AI-2 QS mod 13.
`Cc1cccc(NC(=O)COC(=O)c2ccc(C)c(S(=O)(=O)N3CCCCC3)c2)c1` gave PREPL inh 7.
For CCN(CC)C(=S)SSC(=S)N(CC)CC the results were PREPL inh -14, ALR H2O2 inh 97*, CHT inh inactive, CHT PAM inactive and AI-2 QS mod 14.
Screening Cc1cc(C)n2nc(C(F)(F)F)c(-c3ccccc3)c2n1 returned PREPL inh 1, ALR H2O2 inh -6, CHT inh inactive, CHT PAM inactive and AI-2 QS mod 14.
Screening O=C(O)CN1C(=O)/C(=C\c2cc(Br)ccc2OCc2ccc([N+](=O)[O-])cc2)SC1=S returned PREPL inh 36, ALR H2O2 inh 83*, CHT inh inactive, CHT PAM inactive and AI-2 QS mod 9.
For O=C(CNC(=O)c1ccccc1F)OCn1nnc2ccccc2c1=O the results were PREPL inh -1 and ALR H2O2 inh 2.
`COC(=O)C1C(C(C)C)N(c2ccccc2)OC1(C)O` (stereo not given) gave PREPL inh 7, ALR H2O2 inh 86*, CHT inh inactive, CHT PAM inactive and AI-2 QS mod 4.
Screening CSc1nnc(NC(=O)c2nc(S(=O)(=O)Cc3ccccc3)ncc2Cl)s1 returned PREPL inh 0, ALR H2O2 inh 97*, CHT inh -9.2*, CHT PAM inactive and AI-2 QS mod 8.
Screening COc1ccccc1NC(=O)c1nc(S(=O)(=O)Cc2ccccc2)ncc1Cl returned PREPL inh 2, ALR H2O2 inh 4, CHT inh inactive, CHT PAM inactive and AI-2 QS mod 7.
O=C(N/N=C/c1cc(Br)ccc1O)c1ccncc1 was read as PREPL inh 1, CHT inh inactive, CHT PAM inactive and AI-2 QS mod -94*.
For CCOc1c(Br)cc(CNc2ccc(N3CCN(C(C)=O)CC3)cc2)cc1OC the results were PREPL inh 20, ALR H2O2 inh 98*, CHT inh inactive, CHT PAM inactive and AI-2 QS mod 34.
`O=C(O)c1ccc(N2CCCCC2)cc1` gave PREPL inh -5, ALR H2O2 inh -4, CHT inh inactive, CHT PAM inactive and AI-2 QS mod 20.
`CCNc1ccccc1CP(=O)(c1ccccc1)c1ccccc1O` (stereo not given) gave PREPL inh 51*, ALR H2O2 inh -8, CHT inh inactive, CHT PAM inactive and AI-2 QS mod 18.
O=C(O)/C=C/c1cn(Cc2ccccc2Cl)nc1-c1ccccc1 was read as PREPL inh 4, ALR H2O2 inh 7, CHT inh inactive, CHT PAM inactive and AI-2 QS mod 12.
`CN(C)c1ccc(/C=N/NC(=O)CCCCCNC(=O)c2ccccc2)cc1` gave PREPL inh 12, CHT inh inactive, CHT PAM inactive and AI-2 QS mod 1.
`O=[N+]([O-])c1cccc(CN2CCCCCC2)c1` gave PREPL inh 30, ALR H2O2 inh -7, CHT inh inactive, CHT PAM inactive and AI-2 QS mod 35.
`O=C(C[n+]1cccc2ccccc21)c1ccccc1` gave PREPL inh 13, ALR H2O2 inh -9, CHT inh inactive, CHT PAM inactive and AI-2 QS mod 22.
`COCCN(Cc1ccc(C)c(Br)c1)C(=O)Cn1cnc(S(=O)(=O)N2CCCC2)c1` gave PREPL inh -17, ALR H2O2 inh -6, CHT inh inactive, CHT PAM inactive and AI-2 QS mod 18.
`COc1ccc(S(=O)(=O)N2CCOCC2)cc1NC(=O)c1ccccc1-c1ccc(C(F)(F)F)cc1` gave PREPL inh 0, ALR H2O2 inh -5, CHT inh inactive, CHT PAM inactive and AI-2 QS mod 17.
`Cn1c(SCC(=O)Nc2ccc(N3CCOCC3)cc2)nnc1C1CC1` gave PREPL inh 4 and ALR H2O2 inh inconclusive.
COc1ccc2[nH]c3c(=S)nc[nH]c3c2c1 was read as PREPL inh 8, ALR H2O2 inh 99*, CHT inh inactive, CHT PAM inactive and AI-2 QS mod 1.
For Cn1nc(-c2ccc(Cl)cc2)c2cc(C(=O)NC3CC3)sc21 the results were PREPL inh -30, ALR H2O2 inh 84*, CHT inh inactive, CHT PAM inactive and AI-2 QS mod 25.
COc1ccccc1NC(=O)CSc1nnnn1-c1ccccc1F was read as PREPL inh -7, ALR H2O2 inh -11, CHT inh inactive, CHT PAM inactive and AI-2 QS mod 13.
O=C(C1CCN(S(=O)(=O)N2CCOCC2)CC1)N1CCN(c2ccc(F)cc2)CC1 was read as PREPL inh 11, ALR H2O2 inh 18, CHT inh inactive, CHT PAM inactive and AI-2 QS mod 7.
For COc1cccc(CNC(=O)CSCC(=O)Nc2ccc(C)cc2)c1 the results were PREPL inh -10, ALR H2O2 inh 99*, CHT inh inactive, CHT PAM inactive and AI-2 QS mod -4.
O=C(O)c1ccc2c(=O)n3c(nc2c1)/C(=C/c1cccc(Cl)c1Cl)CC3 was read as PREPL inh 0, ALR H2O2 inh 20, CHT inh inactive, CHT PAM inactive and AI-2 QS mod 0.
`O=C(CCN1N=C(c2ccccc2)CCC1=O)NCCCN1CCOCC1` gave PREPL inh 3, ALR H2O2 inh -1, CHT inh inactive, CHT PAM inactive and AI-2 QS mod 45.
For COc1ccc(CNc2ccc(Cl)cc2)cc1Cn1ccnc1 the results were PREPL inh 28, CHT inh inactive, CHT PAM inactive and AI-2 QS mod 3.
`CC(C)n1cnc2cc(NCc3ccccn3)ccc21` gave PREPL inh 21, ALR H2O2 inh 74, CHT inh inactive, CHT PAM inactive and AI-2 QS mod 1.
`CC(=O)c1ccc(OC(C)c2nc3ccccc3s2)cc1` (stereo not given) gave PREPL inh -33, CHT inh inactive, CHT PAM inactive and AI-2 QS mod 2.

Assay outcomes as filed in PubChem BioAssay.
